# Only some compounds are listed: those with a hit (about 3.5% of all), similar ones and a draw of the others.
# M1 ag: human M1 muscarinic receptor agonists, primary screen, Fluo-8 calcium fluorescence, CHO-K1 cells, HTS; Muscarinic acetylcholine receptor M1 (Homo sapiens), P11229; CHO-K1 hM1, agonist mode; 0% DMSO, 100% acetylcholine EC100; activation, % at 3 µM; 0.33% of 360,000 active;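 active = activation above the run's mean compound activation plus 3 SD, cut at about 16% in these data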;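 also: peak over basal fluorescence ratio within a 140 s kinetic read after compound addition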
# Target sequence (P11229 whole entry, looked up): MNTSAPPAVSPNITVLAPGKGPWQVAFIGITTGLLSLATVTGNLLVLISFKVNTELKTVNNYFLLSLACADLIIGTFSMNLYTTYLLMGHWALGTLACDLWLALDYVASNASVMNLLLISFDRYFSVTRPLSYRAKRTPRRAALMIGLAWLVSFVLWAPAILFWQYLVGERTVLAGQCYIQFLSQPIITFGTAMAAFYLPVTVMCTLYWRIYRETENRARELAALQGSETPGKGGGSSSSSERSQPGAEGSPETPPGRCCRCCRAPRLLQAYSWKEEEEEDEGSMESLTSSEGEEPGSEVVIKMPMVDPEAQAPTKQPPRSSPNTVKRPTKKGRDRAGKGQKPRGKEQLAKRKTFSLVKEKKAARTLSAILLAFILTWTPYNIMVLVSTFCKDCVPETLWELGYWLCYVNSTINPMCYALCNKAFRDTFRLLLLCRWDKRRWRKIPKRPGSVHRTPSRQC
# ATG4B inh: ATG4B protease inhibitors, primary screen, biochemical, fluorescence, uHTS; Cysteine protease ATG4B (Homo sapiens), Q9Y4P1; ATG4B cleavage of LC3-PLA2, NBD-HPC fluorescence, 1 h; inhibition, % at 8.33 µM; 0.51% of 340,000 active; AID 504462, 2011; in the data active = inhibition above about 40%
# Myeloid diff 2: induction of myeloid progenitor differentiation, primary screen, cell-based, flow cytometry, MLPCN library. ER-HoxA9 myeloid progenitors, lysozyme-GFP differentiation. calls only at 10 µM. 1% of 360,000 active;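 active = normalized GFP-positive differentiation at or above the plate's own cutoff, the solvent-only control mean plus 3 SD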;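 also: cells exposed to compound for four days before flow analysis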
# M1 antag: human M1 muscarinic receptor antagonists, primary screen, CHO-K1 cells, Fluo-8 calcium fluorescence, 1536-well; inhibition, % at 3 µM; 1.3% of 360,000 active; CHO-K1 hM1, ACh EC80 antagonist; Muscarinic acetylcholine receptor M1 (Homo sapiens), P11229;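 active = percent inhibition above its own plate's cutoff, namely the mean of that plate's compound wells plus 3 SD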;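 also: peak over basal fluorescence ratio during 140 s after agonist addition; 0% = ACh EC80 plus DMSO and 100% = DMSO alone without agonist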
# SKN-1 inh: suppressors of acrylamide-induced Pgst-4::GFP reporter in worms, primary screen, SKN-1 inhibitor project, whole organism, uHTS, GFP/RFP fluorescence ratio, strain VP596; C. elegans VP596 Pgst-4::GFP/RFP ratio, 24 h; 0.49% of 360,000 active; inhibition, % at 21.8 µM;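 active = interference check ratio from 0.5 to 1.5 plus GFP to RFP signal ratio inhibition reaching or exceeding a fixed threshold, cut at about 30% in these data, passing the limit was not always enough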
# CHRM1 PAM: human M1 muscarinic receptor positive allosteric modulators, primary screen, CHO-K1 cells, Fluo-8 calcium fluorescence, 1536-well | 0.088% of 360,000 active | AID 588819, 2011 | activation, % at 3 µM | Muscarinic acetylcholine receptor M1 (Homo sapiens), P11229 | CHO-K1 hM1, ACh EC20; 0% = ACh EC20, 100% = maximal ACh; in the data active = activation above about 19%, passing the limit was not always enough
# Active calls of the source: *; i = inactive; ? = inconclusive; . = no result given; + = active, no number.
SMILES,M1 ag,ATG4B inh,Myeloid diff 2,M1 antag,SKN-1 inh,CHRM1 PAM
Cc1ccc(Nc2nnc(SCC(=O)NC(Cc3c[nH]c4ccccc34)C(=O)O)s2)cc1 (stereo not drawn),-2.5,0.0,i,-0.4,-10.7,6.2
COc1ccc(N=Nc2ccc(O)c3ncccc23)cc1,6.1,2.1,?,-11.6,-3.4,17.5
CC1CCN(Cc2ccc(NC(=O)C3CCN(c4nnc(-n5cccc5)s4)CC3)cc2)CC1,-14.0,-4.0,i,97.3*,12.0,-34.9
Cc1ccc(C(=O)OCC(=O)NCc2ccc(Cl)cc2Cl)o1,-3.2,5.4,i,26.3,-5.7,-9.2
Oc1ccc(Cl)cc1CNCc1ccc(F)cc1,18.4*,-8.2,i,-4.9,-3.3,5.5
Cc1[nH]c2ccccc2c1/C=C/c1nc2ccccc2c(=O)n1-c1cccc([N+](=O)[O-])c1,-7.3,-15.7,i,-5.2,14.0,6.0
COc1ccc(-c2[nH][nH]c(=O)c2NC(=O)c2ccccc2Br)cc1,-0.7,.,i,19.3,16.0,-12.6
Cc1cccc(N2C(N)=NC(N)=NC23CCCCC3)c1,-5.9,7.5,+,4.4,9.0,-6.0
COC(=O)c1ccccc1NC(=O)C1CCN(C(=O)c2cc(OC)c(OC)c(OC)c2)CC1,-2.1,-17.2,i,-5.0,1.6,3.6
COc1ccc(/C=C2\SC(=O)N(CC(=O)Nc3ccc(O)cc3)C2=O)cc1OC,-2.0,11.3,i,-14.4,3.3,3.4
O=C1C(=Cc2cccc(O)c2O)SC(=S)N1CCCN1CCOCC1,1.6,.,+,-10.2,15.9,5.6
CCCCN(CC)C(=S)Nc1ccc2nc(N3CCN(C)CC3)cc(C)c2c1,-6.9,-13.1,i,5.1,4.8,-1.4
O=C1c2cccc3cccc(c23)C(=O)N1c1ccc(O)cc1,1.0,-4.8,i,-11.3,4.0,-7.8
COc1cc(-c2cc(-c3ccc(N)cc3)[nH]c(=O)c2C#N)cc(OC)c1OC,5.5,-6.5,+,-20.9,-21.8,12.7
CC(=O)n1cc(/C=N/NC(=O)c2ccccc2O)c2ccccc21,-2.5,-5.8,i,5.2,5.8,-6.0
CCOc1ccccc1OCC(=O)Nc1cc(S(=O)(=O)N2CCCCC2)ccc1N1CCN(CC)CC1,-7.5,-4.9,i,12.3,-8.8,-5.7
COc1ccc2c(c1)sc1nc(-c3ccccc3)cn12,-4.0,0.4,?,-11.3,37.2*,4.2
Cc1ccc(S(=O)(=O)N2CCCc3cc(NC(=O)c4c(F)cccc4F)ccc32)cc1,-5.4,29.0,+,-1.6,4.2,3.9
CCOC(=O)c1sc(NC(=O)CSC(=S)N2CCN(C)CC2)nc1C,-0.1,15.1,i,27.8,-7.8,-14.1
C=C1C(C(=O)Nc2ccc(OC)cc2)C1C(=O)Nc1ccc(OC)cc1 (stereo not drawn),-2.6,-2.6,i,25.1*,-2.3,-4.1
CCC(=O)c1c[nH]c(C(=O)NCCc2ccccn2)c1,-3.2,-3.9,i,-11.3,-13.6,7.0
c1ccc(CN2CCC(N3CCN(Cc4ccc5c(c4)OCO5)CC3)CC2)cc1,-4.3,-0.7,i,24.1,-4.6,-17.6
Oc1ccccc1/C=N/N1CCCCC1,31.1*,-6.3,i,5.0,3.1,-4.9
CN1CCN(/N=C/c2ccc(-c3ccccc3)cc2)CC1,-9.6,1.3,i,-9.9,79.3*,0.1
CC1CCC2C(=O)N(c3ccc(NC4CCN(Cc5ccccc5)CC4)c([N+](=O)[O-])c3)C(=O)C2C1 (stereo not drawn),-7.7,4.2,i,80.3*,-7.0,-26.4
SMILES,M1 ag,ATG4B inh,Myeloid diff 2,M1 antag,SKN-1 inh,CHRM1 PAM
Cc1ccc(NC(=O)CN(C)C(=O)COC(=O)c2ccc(NC(=O)CC#N)cc2)cc1,-1.9,-6.5,i,-4.8,13.7,-1.3
CC(C)c1ccc(NC(=O)NCc2cccnc2)cc1,-2.3,4.0,i,-10.8,38.9*,7.4
CC(=O)Nc1ccc(S(=O)(=O)N2CCSC2c2ccc(C)cc2)cc1 (stereo not drawn),-1.4,-13.0,i,2.0,-2.5,0.4
Cc1cccc(N(C(=O)c2snc(C(N)=O)c2N)C(C(=O)NC2CCCC2)c2ccco2)c1 (stereo not drawn),2.5,18.9,i,-7.5,14.7,8.0
CCOC(=O)CNC(=O)N1CCCC(C(=O)c2ccc3c(c2)OCO3)C1 (stereo not drawn),-8.4,-18.6,+,2.2,-2.8,-3.0
COc1ccc(C(=O)Nc2cccc(-c3csc(C)n3)c2)cc1S(=O)(=O)N1CCCC1,-3.3,-8.0,i,35.5*,1.9,-14.0
O=C(CSc1nc2ncc(Cl)cc2[nH]1)c1c[nH]c2ccccc12,-2.8,13.8,+,-10.2,-13.9,7.1
CCOC(=O)N1CCC(N2CCCC(CO)(Cc3cccc(Cl)c3)C2)CC1 (stereo not drawn),-0.4,-2.1,i,39.4*,-8.5,-15.0
CCOC(=O)C1(CCOc2ccccc2)CCN(Cc2nccn2CC)CC1,-9.7,-6.9,i,27.1*,-4.3,-27.5
CN(C)CCN(C(=O)c1cccc2ccccc12)c1nc2cc3c(cc2s1)OCO3,-6.5,12.6,i,46.8*,-15.5,-18.8
Cc1cc(NC(=O)CS(=O)(=O)c2cn(Cc3ccc(F)cc3)c3ccccc23)no1,32.1*,-4.9,i,17.0,-5.0,10.7
O=C1OC2(O)C3C4C=CC(C4)C3C(=O)N2c2ccccc21 (stereo not drawn),-2.4,0.4,i,-1.5,-7.2,1.0
CCc1cc(C(=O)Cc2nc3ccccc3s2)c(O)cc1OCC(=O)O,-3.5,0.9,i,7.8,0.6,-7.5
CCOc1ccc(-c2csc(NNC3=NCCCCC3)n2)cc1,-11.9,-13.7,i,8.6,3.6,-3.3
Cc1[nH]c2ccccc2c1/C=C/c1cc[n+](C)cc1,-0.3,-1.6,+,-10.2,-4.9,10.6
COc1ccccc1NC(=O)CCC(=O)Nc1ccccc1OC,-1.1,-10.6,i,-6.0,-11.1,7.1
O=C(O)COc1ccc(/C=N/NC(=O)C(O)(c2ccccc2)c2ccccc2)cc1,-0.4,10.4,i,-11.0,39.6*,6.2
Cc1cc2nccc(-c3ccccn3)n2n1,-3.6,-1.2,i,1.9,-3.0,-0.1

# Screens from PubChem BioAssay.
